Screening data as filed in PubChem BioAssay.
Only some compounds are listed: those with a hit (about 8.2% of all), similar ones and a draw of the others.
KB-V1 MDR tox – qHTS assay for MDR1-selective chemotherapeutics: Primary screen using the drug-selected MDR subline cells KB-V1; Potency, µM (series often up to 46.1 µM), hits mostly cytotoxic; KB-V1 MDR cells viability, CellTiter-Glo, 72 h; hit rate 3.4% among 400,000; also: % is scaled to controls: 0 for no effect and ±100 for the full control effect; nearly all actives have a fitted effect of over 60% in size
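Potencies derive from concentration-effect curves fitted to normalized luminescence (CellTiter-Glo) of KB-V1 cells treated for 72 h at 37 degrees C in phenol-red-free DMEM containing 10% FBS.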
ELG1 repair inh – qHTS screen for small molecules that inhibit ELG1-dependent DNA repair in human embryonic kidney (HEK293T) cells expressing luciferase-tagged ELG1 | HEK293T ELG1-luciferase reporter, luminescence, 16 h; DNA damage induced by 5-fluorouridine | Potency, µM (highest dose often 46.1 µM), inactives show at the highest dose activity change, negative = inhibition, most hits filed as inhibitors | hit rate 2.3% among 330,000 | AID 504467, 2011; also: % is scaled to controls: 0 for no effect and ±100 for the full control effect; nearly all actives have a fitted effect of over 55% in size
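5-Fluorouridine DNA damage + compound/DMSO, 2,000 cells/well, 16 h, 37 °C/5% CO2. ONE-Glo, 30 min RT, luminescence. Readout = decrease in reporter signal.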
MCF10A rereplic – A quantitative high throughput screen for small molecules that induce DNA re-replication in MCF 10a normal breast cells. MCF 10A DNA re-replication, Hoechst nuclear intensity, 48 h. Potency, µM (titrated, usually from 46.1 µM), inactives show at the highest dose activity, positive = re-replication, actives largely listed as activators. hit rate 2.9% among 350,000. AID 624296, 2012; also: % of control where 0% means no effect; nearly all actives have a fitted effect of over 50% in size
SW480 rerep – A quantitative high throughput screen for small molecules that induce DNA re-replication in SW480 colon adenocarcinoma cells; SW480 DNA re-replication, Hoechst DNA content imaging, 48 h; hit rate 1.8% among 340,000; Potency, µM (titrated, usually from 46.1 µM), inactives show at the top dose re-replication activation, usual class: activators; also: % of control where 0% means no effect; nearly all actives have a fitted effect of over 55% in size
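Image-based DNA-content assay: after two days of treatment, nuclei were labelled with the DNA dye Hoechst and imaged, and hits were compounds raising the count of nuclei showing high fluorescence intensity.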
KB-3-1 cytotox – qHTS assay for MDR1-selective chemotherapeutics: Primary screen using the parental adenocarcinoma cell KB-3-1; KB-3-1 viability, CellTiter-Glo ATP luminescence, 72 h; Potency, µM (highest dose often 46.1 µM), actives largely listed as cytotoxic; hit rate 1.4% among 400,000; also: % is scaled to controls: 0 for no effect and ±100 for the full control effect; nearly all actives have a fitted effect of over 60% in size
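Screening of KB-3-1 cells (DMEM, 10% FBS, phenol-red free) ran from lowest to highest compound concentration; after 72 h at 37 °C viability was read luminescently and curves fitted.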
Numbers without * were called inactive. Calls follow the shape of the dose curve; as a rule, active = well fitted curve in the direction sought with a large enough effect; inconclusive = small, poorly fitted or top-dose-only effect, or another doubt; inactive = no such curve, though single readings can be large; an effect the other way counts as inactive or inconclusive. Potency is read from the fitted curve at half-maximal effect.

Screening Clc1cccc(CNc2nc(-c3cccnc3)nc3ccccc23)c1 returned KB-V1 MDR tox inconclusive, ELG1 repair inh inconclusive, MCF10A rereplic inconclusive, SW480 rerep 2% and KB-3-1 cytotox inactive.
Screening CN(C)c1ccc(C(CNS(=O)(=O)c2ccc(F)cc2)c2c[nH]c3ccccc23)cc1 (stereo not drawn) returned KB-V1 MDR tox inconclusive, ELG1 repair inh -20%, MCF10A rereplic 21µM*, SW480 rerep 12% and KB-3-1 cytotox inconclusive.
Screening CN1CCC(N(C)S(=O)(=O)c2ccc(NC(=O)COc3cccc(C(F)(F)F)c3)cc2)CC1 returned KB-V1 MDR tox inactive, ELG1 repair inh 1%, MCF10A rereplic 17%, SW480 rerep 1% and KB-3-1 cytotox inactive.
Screening CCCc1cc(=O)oc2c(C)c(OCC(=O)Nc3cccnc3)ccc12 returned KB-V1 MDR tox inactive, ELG1 repair inh -13%, MCF10A rereplic 0%, SW480 rerep 1% and KB-3-1 cytotox inactive.
Cc1ccc(S(=O)(=O)N2CCOCC2)cc1NC(=O)c1ccc(F)cc1F was read as KB-V1 MDR tox inactive, ELG1 repair inh 8%, MCF10A rereplic -2%, SW480 rerep -9% and KB-3-1 cytotox inactive.
Screening O=C(Nc1ccc(F)cc1)NC1CCCCC1 returned KB-V1 MDR tox inactive, ELG1 repair inh inconclusive, MCF10A rereplic -4%, SW480 rerep -3% and KB-3-1 cytotox inactive.
Screening COC(=O)[C@@]12C[C@@H](CC(=O)NCc3cccc4ccccc34)C(=O)N(Cc3cccc4ccccc34)C1=CCC(C)(C)C2 returned KB-V1 MDR tox inconclusive and KB-3-1 cytotox inactive.
`CCCCCn1nnnc1C1(C)CCC(=O)N1Cc1ccco1` (stereo not drawn) gave KB-V1 MDR tox inactive and KB-3-1 cytotox inactive.
For Nc1c(C(=O)c2ccccc2)oc2ccccc12 the results were KB-V1 MDR tox inactive, ELG1 repair inh inconclusive, MCF10A rereplic 13µM*, SW480 rerep inconclusive and KB-3-1 cytotox inactive.
COc1ccc(S(=O)(=O)NC(C)C(=O)Nc2ccccc2C(F)(F)F)cc1 (stereo not drawn) was read as KB-V1 MDR tox 16µM*, ELG1 repair inh -7%, MCF10A rereplic 1%, SW480 rerep -1% and KB-3-1 cytotox inactive.
For COc1ncnc2c1ncn2CCCNCc1ccccc1 the results were KB-V1 MDR tox inactive and KB-3-1 cytotox inactive.
For O=C(Nc1ccc(N2CCN(C(=O)c3ccc(Cl)cc3)CC2)cc1)c1ccc2c(c1)OCCO2 the results were KB-V1 MDR tox inactive, ELG1 repair inh 4.1µM*, MCF10A rereplic 6%, SW480 rerep 2% and KB-3-1 cytotox inactive.
Cn1cnc2c(NCc3ccccc3)nc(Cl)nc21 was read as KB-V1 MDR tox inactive and KB-3-1 cytotox inactive.
Cc1ccc(-c2csc(NC(=O)C3=NN(c4ccccc4)C(=O)CC3)n2)cc1 was read as KB-V1 MDR tox inconclusive, ELG1 repair inh 13µM*, MCF10A rereplic inconclusive, SW480 rerep -23% and KB-3-1 cytotox inconclusive.
Screening Cc1ccc(S(=O)(=O)c2ccc([N+](=O)[O-])cn2)cc1 returned KB-V1 MDR tox 9.2µM*, ELG1 repair inh -1%, MCF10A rereplic inconclusive, SW480 rerep 8% and KB-3-1 cytotox 6.5µM*.
For Oc1ccccc1C1SC(c2ccccc2O)SC(c2ccccc2O)S1 (stereo not drawn) the results were KB-V1 MDR tox inactive, MCF10A rereplic 6.5µM*, SW480 rerep inconclusive and KB-3-1 cytotox inconclusive.
For COc1cccc(OC)c1NC(=O)C1CCCN1C(=O)Nc1ccccc1F (stereo not drawn) the results were KB-V1 MDR tox inactive, ELG1 repair inh 12%, MCF10A rereplic -9%, SW480 rerep -18% and KB-3-1 cytotox inactive.
`Cc1ccc(Cl)cc1NC(=O)c1ccc(-c2nc(CSc3ccccc3)c(C)o2)cc1` gave KB-V1 MDR tox inactive and KB-3-1 cytotox inconclusive.
`CN1CCN(CCCNC(=O)c2ccc3c(=O)n(CCc4ccccc4)c(=O)[nH]c3c2)CC1` gave KB-V1 MDR tox inactive, ELG1 repair inh 0%, MCF10A rereplic 26%, SW480 rerep 1.6µM* and KB-3-1 cytotox inactive.
Screening CCN(CC)C(=O)[C@H]1C[C@H](CC(=O)NC(C)(C)C)C(=O)N2CCc3c([nH]c4cc(CCC(=O)N(C)C)ccc34)[C@]12C returned KB-V1 MDR tox inactive, ELG1 repair inh 18%, MCF10A rereplic 7%, SW480 rerep -4% and KB-3-1 cytotox inactive.
For CCNC(=O)C(=O)Nc1ccc2c(c1)N(S(=O)(=O)c1cccs1)CCC2 the results were KB-V1 MDR tox inconclusive, ELG1 repair inh -22%, MCF10A rereplic 29%, SW480 rerep inconclusive and KB-3-1 cytotox inactive.
Screening c1ccc(-c2noc(CSc3nnnn3C3CCCCC3)n2)cc1 returned KB-V1 MDR tox 18µM*, ELG1 repair inh inconclusive, MCF10A rereplic 3%, SW480 rerep -5% and KB-3-1 cytotox inactive.
Screening c1ccc(C2=Nn3c(nnc3-c3ccncc3)SC2)cc1 returned KB-V1 MDR tox inactive, ELG1 repair inh 8.2µM*, MCF10A rereplic 8%, SW480 rerep inconclusive and KB-3-1 cytotox inactive.
`CCCCN(Cc1cc2cc(C)ccc2[nH]c1=O)C(=O)c1cccc(Cl)c1` gave KB-V1 MDR tox inactive and KB-3-1 cytotox inactive.
Cc1ccc(-c2csc(NC(=O)c3c(C)noc3C)n2)cc1 was read as KB-V1 MDR tox inconclusive, ELG1 repair inh -14%, MCF10A rereplic inconclusive, SW480 rerep 1.6µM* and KB-3-1 cytotox inactive.
Screening CCOC(=O)c1c(C)[nH]c(C)c1S(=O)(=O)N1CCC(C(=O)N2CCN(c3cc(C)ccc3C)CC2)CC1 returned KB-V1 MDR tox inactive and KB-3-1 cytotox 16µM*.
Screening CCn1c(=NC(=O)c2ccc(S(=O)(=O)N3CCCCC3)cc2)sc2cccc(OC)c21 returned KB-V1 MDR tox inactive and KB-3-1 cytotox inactive.
Screening CCOc1cc(/C=C\c2[nH]c(=O)[nH]c(=O)c2[N+](=O)[O-])ccc1OC(C)CC (stereo not drawn) returned KB-V1 MDR tox inactive, ELG1 repair inh inconclusive, MCF10A rereplic inconclusive, SW480 rerep 23µM* and KB-3-1 cytotox inactive.
For COc1cccc(CC2(CO)CCCN(Cc3ccc(C)s3)C2)c1 (stereo not drawn) the results were KB-V1 MDR tox inconclusive, ELG1 repair inh -3%, MCF10A rereplic inconclusive, SW480 rerep -17% and KB-3-1 cytotox inactive.
`CC(=O)c1c(C)[nH]c(C2=NNC(=NCc3ccccc3)SC2)c1C` gave KB-V1 MDR tox inactive, ELG1 repair inh 0%, MCF10A rereplic -1%, SW480 rerep 2% and KB-3-1 cytotox inactive.
